FPR binder: human FPR ligands by binding competition, primary screen, cell-based, FPRL1 counter-screen, flow cytometry; FPR-expressing cells, fluorescent ligand binding; inhibition, % (no concentration beside the values); actives 0.74% (n = 24,000); AID 440, 2006;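 further: 0% = buffer wells and 100% = receptor blocker peptide wells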
Target sequence (P21462 whole entry, looked up): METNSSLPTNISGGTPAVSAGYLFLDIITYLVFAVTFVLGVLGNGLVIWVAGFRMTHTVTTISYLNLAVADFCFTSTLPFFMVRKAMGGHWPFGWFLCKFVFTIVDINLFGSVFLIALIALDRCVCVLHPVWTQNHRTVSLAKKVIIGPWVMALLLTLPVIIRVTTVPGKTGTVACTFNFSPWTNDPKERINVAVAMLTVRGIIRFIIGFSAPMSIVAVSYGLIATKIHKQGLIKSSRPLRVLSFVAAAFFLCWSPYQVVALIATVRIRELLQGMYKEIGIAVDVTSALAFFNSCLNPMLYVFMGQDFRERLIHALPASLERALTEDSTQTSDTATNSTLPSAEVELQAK
FPRL1 ligand: human FPRL1 ligands by binding competition, primary screen, cell-based, FPR counter-screen, flow cytometry; N-formyl peptide receptor 2 (Homo sapiens), P25090; FPRL1-expressing cells, fluorescent ligand binding inhibition; inhibition, % (no concentration beside the values); actives 0.3% (n = 24,000); AID 441, 2006;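 further: 0% = buffer alone and 100% = receptor blocker peptide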
Starred values were filed as active, the others as inactive. The list is not random: actives were taken first. Their share in the collection is about 1%. No stated cut-off is given here; in the data, active means inhibition above about 30%; inconclusive means no clear call, values can overlap the other calls; inactive means below that.

SMILES	FPR binder	FPRL1 ligand
CCOC(=O)c1[nH]cc(-c2ccccc2)c1N1CCOCC1	-3.8	0.9
CCOc1ccc(C(C)=O)cc1COc1ccc(-n2cnnn2)cc1	-7.0	-6.3
C=CCN1C(=O)/C(=C2\SC(N3CCOCC3)=NC2=O)c2cc(Br)ccc21	-4.0	-0.3
COc1ccc(OC)c(C2/C(=C(/O)c3ccccc3)C(=O)C(=O)N2Cc2ccco2)c1 (centres undefined)	92.0*	-14.6
Cc1nc(C)c(C(=O)C2=C(O)C(=O)N(CCN3CCOCC3)C2c2cccs2)s1 (centres undefined)	-4.2	0.4
CC(=O)C1=C(O)C(=O)N(Cc2ccco2)C1c1ccc(F)cc1 (centres undefined)	-0.9	6.7
O=C(O)Cc1cc(I)c(Oc2ccc(O)c(I)c2)c(I)c1	-5.1	1.7
COC(=O)C1=[N+]([O-])OC(C(=O)OC)C1c1c[nH]c2ccccc12 (centres undefined)	35.3*	76.9*
CCOC(=O)C1=C(C)Nc2nnnn2C1c1c[nH]c2ccccc12 (centres undefined)	2.7	-4.9
COCCN1C(=O)C(O)=C(C(=O)c2ccco2)C1c1cccc(Oc2ccccc2)c1 (centres undefined)	72.0*	-5.0
CCOC(=O)C1CCCN(c2cc(=O)n(Cc3ccc(F)cc3)c(=O)[nH]2)C1 (centres undefined)	5.5	2.3
COc1cccc(OC)c1/C(O)=C(\C#N)c1nc2ccccc2[nH]1	32.5*	12.3
COc1ccc(N2CCN(CCNC(=O)CCS(=O)(=O)c3cccc4nsnc34)CC2)cc1	11.4	8.6
O=C(C1=C(O)C(=O)N(Cc2ccco2)C1c1ccccc1)c1cccs1 (centres undefined)	71.3*	-8.9
O=C(C1CCCN(S(=O)(=O)c2cccc3cccnc23)C1)N1CCc2ccccc21 (centres undefined)	10.1	-1.8
Cc1oc2cc(O)cc(O)c2c(=O)c1-c1ccc2c(c1)OCCCO2	31.4*	23.0
CC(=O)c1ccc(OCC(O)CN2CCN(Cc3ccccc3)CC2)cc1 (centres undefined)	2.2	6.7
COc1ccccc1C1/C(=C(/O)c2ccc(C)cc2)C(=O)C(=O)N1CC(C)O (centres undefined)	-9.9	1.0
O=C(N1CCN(Cc2ccccc2)CC1)C12CC3CC(CC(C3)C1)C2	6.2	-4.8
CC(=O)Nc1cccc(NC(=O)CSc2nnc(Cc3cccn3C)n2CCc2ccccc2)c1	1.8	-1.2
CCCCCNC(=O)c1ccc2c(=O)[nH]c3c(C(=O)NCC4CCCO4)sc(=S)n3c2c1 (centres undefined)	39.7*	4.6
COc1ccccc1-n1c(C)nnc1SCC(N)=O	0.5	2.9
CCC(Sc1nc2c(c(=O)[nH]1)CCC2)C(=O)Nc1cccc(OC)c1 (centres undefined)	62.1*	-2.3
O=C(NCc1cccnc1)C1c2ccccc2C(=O)N1C1CCCCCCC1 (centres undefined)	47.6*	12.7
COCCCN1C(=O)C(=O)/C(=C(/O)c2ccc(C)cc2)C1c1ccccc1 (centres undefined)	0.1	-1.6
SMILES	FPR binder	FPRL1 ligand
N#CC1=C(N)Oc2n[nH]c(-c3ccc(F)cc3)c2C1c1ccncc1 (centres undefined)	5.8	12.6
Cc1ccc(NC(=O)C2C(=O)N(CCO)C3(C)CC2c2ccccc2O3)cc1 (centres undefined)	30.9*	40.2*
CCOC(=O)C1CCN(Cc2ccc(C(=O)OC)cc2)CC1	47.8*	55.1*
CC(OC(=O)c1ccco1)C(=O)NCc1cccs1 (centres undefined)	-3.9	-5.1
O=C(C1=C(O)C(=O)N(CCOCCO)C1c1cccs1)c1cccs1 (centres undefined)	70.6*	28.5
Cc1ccc(C2/C(=C(/O)c3ccc(Br)cc3)C(=O)C(=O)N2Cc2ccco2)o1 (centres undefined)	30.8*	-1.8
CC(C)(C)/C(O)=C(/C#N)c1nc2ccccc2[nH]1	2.6	-8.6
COc1ccc(OC)c(NC(=O)C2C3CCC(C3=C(C)C)C2C(=O)O)c1 (centres undefined)	38.3*	25.5
Cc1ccc(/C(O)=C2\C(=O)C(=O)N(c3cc(C)on3)C2c2cccc(Br)c2)cc1 (centres undefined)	40.2*	26.6
CC(=O)Nc1ccccc1N(C)S(=O)(=O)c1ccc(C)cc1	1.1	2.8
C/C(=C1/SC(N2CCCC2)=NC1=O)c1ccc(Br)cc1	42.3*	6.6
O=C(Cn1ncc2c(=O)oc3ccccc3c21)Nc1nc2ccccc2s1	-1.5	-4.7
CCOc1cccc(/C(O)=C2/C(=O)C(=O)N(Cc3ccco3)C2c2ccncc2)c1 (centres undefined)	48.2*	28.6
O=C(NCc1ccco1)c1sc(=S)n2c1[nH]c(=O)c1ccccc12	8.3	-0.4
CCOC(=O)Cc1c(C)nc2c(-c3ccc(Cl)cc3)c[nH]n2c1=O	-3.6	-8.6
Cc1ccc(-c2cc(C(F)F)nc(NCC3CCCO3)n2)cc1 (centres undefined)	1.0	2.2
CCOC(=O)c1nnn(CC(=O)Nc2ccccc2OC)c1C(=O)OCC	-4.7	-7.4
COc1ccc(/C(O)=C2\C(=O)C(=O)N(Cc3ccco3)C2c2cc(OC)ccc2OC)cc1 (centres undefined)	-11.4	-4.4
CN(C(=O)COC(=O)C1CCN(S(=O)(=O)c2cccs2)CC1)C1CCS(=O)(=O)C1 (centres undefined)	-3.7	-0.3
COc1cc(C)nc(SCC(N)=O)n1	-2.4	8.0
Cn1c(=O)c2c3c(sc2n2c(SCC(=O)c4ccc(Cl)cc4)nnc12)COC(C)(C)C3	1.0	1.5
CCN(CCCNS(=O)(=O)c1ccc2c(c1)CCN2C(C)=O)c1cccc(C)c1	2.3	-0.3
COc1ccc2c(c1OC)C(=O)OC2Nn1cncn1 (centres undefined)	3.6	4.0
CCOC(=O)C1CCN(CC(O)COc2ccc(C(C)=O)cc2)CC1 (centres undefined)	34.6*	26.9
CC1CN(Cc2nc3c(c(=O)[nH]c(=O)n3C)n2CCCc2ccccc2)CC(C)O1 (centres undefined)	-5.2	-15.4
SMILES	FPR binder	FPRL1 ligand
CCOc1cc(C2C(C(=O)c3ccc(C)o3)=C(O)C(=O)N2CCc2ccccc2)ccc1O (centres undefined)	90.4*	-9.1
COc1ccc(NC(=O)CSc2nc3c(c(=O)[nH]2)CCC3)cc1OC	7.6	-5.0
CCOC(=O)CCN(Cc1cccs1)S(=O)(=O)c1ccc(Cl)cc1	0.0	0.6
S=C(N=Nc1ccccc1)NNc1ccccc1	5.6	5.9
COC(=O)CS(=O)(=O)c1ccc2c(c1)CC(=O)N2	-3.4	4.0
c1ccc(N2CCN(Cc3cn4cccnc4n3)CC2)cc1	3.3	0.2
COc1ccccc1C1C(C(C)=O)=C(O)C(=O)N1CCc1ccccc1 (centres undefined)	17.7	-6.0
CCCCCOC(=O)Cn1c(=O)oc2ccccc21	30.8*	23.0
N#CC1=C(N)S[C@H](C(=O)C23CC4CC(CC(C4)C2)C3)[C@H]1c1ccncc1	-0.1	-5.1
Cn1c(Cc2csc(N)n2)nnc1SCC(=O)NCc1ccccc1	3.3	6.2
O=C(c1ccc(Cl)cc1)N(Cc1cccs1)C1CCS(=O)(=O)C1 (centres undefined)	27.5	45.5*
COc1ccc(OC)c(NC(=O)C2CCCCC2C(=O)O)c1 (centres undefined)	-5.9	-0.5
CC12CC(NC(=O)N1c1cccc(C(=O)N3CCN(c4ccccn4)CC3)c1)c1ccccc1O2 (centres undefined)	-0.1	3.8

Assay outcomes as filed in PubChem.
